# High-throughput results: PubChem, National Center for Advancing Translational Sciences (NCATS)
# Coupling enz = coupling enzyme interference in Giardia aldolase counter-screen; coupling enzyme system counterscreen, AmpLite Red fluorescence; activity change, negative = inhibition, % at 58.2 µM, hits read low; 290,000 tested, 0.67% active; in the data active = activity change below about -30%
#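 Activity here indicates interference with the coupling reaction, not aldolase inhibition. Compounds at 57.5 uM final met coupling enzymes for 10 min at RT; substrate and AmpLite Red detection followed, with a 525/598 nm fluorescence read after 20 min.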
# Sfp inh = Sfp phosphopantetheinyl transferase inhibition | Q9F4F7 | Biochemical Sfp PPTase activity, qHTS | Potency, µM, usual class: inhibitors | 310,000 tested, 3.5% active | AID 1490;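 note: the enzyme is Sfp with the accession as filed and its product quenches rhodamine fluorescence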
#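 Buffer: 50 mM Hepes-Na pH 7.6, 10 mM MgCl2, 0.01% Nonidet P-40, 0.01% BSA. Enzyme 15 nM, pre-exposed to compound 15 min; substrates then added and fluorescence change tracked over 30 min.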
# Tau fluor cs = counter-screen for tau fibril formation inhibitors | Potency, µM (series often up to 57.7 µM) | AID 1463 | 280,000 tested, 0.93% active | tau K18 P301L Alexa594 fluorescence, heparin fibrillization; note: nearly all actives have a fitted effect of over 55% in size
#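 Human K18 P301L tau (15 uM unlabeled plus 0.24 uM Alexa 594-labeled, final) in 100 mM sodium acetate pH 7 was mixed with compound and 20 uM heparin and incubated 6 hr at 37 C.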
# Tau fibril ThT = tau fibrillization inhibition (ThT binding). AID 1460. recombinant tau K18 P301L (four-repeat tau fragment), heparin-induced fibrillization, ThT fluorescence. 270,000 tested, 2.1% active. P10636. Potency, µM (titrated, usually from 57.4 µM), usual class: inhibitors; note: nearly all actives have a fitted effect of over 55% in size
# Target sequence (P10636 561-689 P618L limits assumed): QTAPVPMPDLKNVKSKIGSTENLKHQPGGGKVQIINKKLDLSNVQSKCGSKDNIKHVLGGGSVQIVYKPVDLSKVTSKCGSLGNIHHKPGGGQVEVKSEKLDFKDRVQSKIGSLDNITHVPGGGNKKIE
#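 Recombinant human tau K18 fragment […] carrying P301L, 15 uM unlabeled plus 0.24 uM Alexa 594-labeled, was fibrillized with 20 uM heparin in 100 mM sodium acetate pH 7 for 6 hr at 37 C; 30 uM ThT fluorescence read after 1 hr.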
# Tau fibril FP = tau fibrillization inhibition (FP). Potency, µM (top dose mostly 57.7 µM), actives largely listed as inhibitors. AID 1468. K18 P301L tau heparin fibrillization, Alexa594 FP, 6 h. 280,000 tested, 0.39% active; note: nearly all actives have a fitted effect of over 55% in size
#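 K18 P301L tau (15 uM unlabeled/0.24 uM Alexa 594-labeled, final) + compound + heparin 20 uM final; 100 mM NaOAc pH 7; 6 hr 37 C; ThT 30 uM final added, 1 hr RT; FP ex 555/em 632 nm.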
# Numbers stand for hits; – = inactive; ? = inconclusive; · = no result given; ! = not active in a repeat; [ ] = another dose, or the depositor's remark. Shown are actives, neighbours in structure and some others; about 5.2% of the full set was active somewhere. Unless noted, calls come from the whole dose curve; as a rule, active = well fitted curve in the direction sought with a large enough effect; inconclusive = small, poorly fitted or top-dose-only effect, or another doubt; inactive = no such curve, though single readings can be large; an effect the other way counts as inactive or inconclusive.
SMILES,Coupling enz,Sfp inh,Tau fluor cs,Tau fibril ThT,Tau fibril FP
COc1ccc(Nc2ncnc3c2cnn3-c2ccccc2)cc1OC,–,–,?,?,?
Nc1cc(-c2cccc(F)c2)nn1S(=O)(=O)c1cccc2nsnc12,–,–,–,–,–
CCCSc1nc(-c2ccc(OC)cc2)cc(-c2ccccc2OC)c1C#N,·,·,?,22.4µM,25.1µM
COc1ccccc1C(=O)NC(=S)N1CCCc2ccccc21,-38.6,50.1µM,–,–,–
COc1ccc(S(=O)(=O)c2c(SC)nn(Cc3ccccc3C)c2NC(C)=O)cc1,·,·,–,–,–
Cc1cc2cc(CNC(=O)c3ccco3)ccc2n1C,–,79µM,–,?,–
O=C(Nc1ccc(F)cc1)Nc1ccc([N+](=O)[O-])cn1,–,–,–,–,–
Cc1cc(C)c(C#N)c(SCc2ccccc2)n1,–,?,–,–,–
NCCSSCCN,–,44.7µM!,–,14.1µM,?
O=C1OCc2cccc([N+](=O)[O-])c21,–,–,–,–,–
Cc1cccc(NC(=O)Cc2c(F)cccc2Cl)n1,–,–,·,·,·
O=C(CCCn1c(=O)c2cccn2c2ccccc21)Nc1cccc(Cl)c1,·,·,–,?,–
O=C1NN(c2ccccc2)C(=O)/C1=C/c1ccc(-c2ccc(C(=O)O)cc2)o1,–,–,·,·,·
CCOC(=O)OCC1OC(c2ccc(C(C)=O)cc2)C=CC1OC(=O)OCC (stereo not drawn),–,–,–[11.6 µM],–[11.5 µM],–[11.6 µM]
CCCCOC(=O)C(C)Nc1n[nH]c(=O)[nH]c1=O (stereo not drawn),–,–,–,–,–
Cc1ccc(OCCn2c(C3CC(=O)N(Cc4ccc(F)cc4)C3)nc3ccccc32)c(C)c1 (stereo not drawn),·,·,–,–,–
CC1=C(C(=O)O)N2C(=O)C(NC(=O)c3nn(C)cc3Cl)C2SC1 (stereo not drawn),–,40µM,–,–,–
COc1ccc(NC(=O)CSc2nnnn2-c2ccccc2OC)c(OC)c1,–,–,·,·,·
Fc1ccc(-n2ncc3c(Nc4cccc(Cl)c4)ncnc32)cc1,·,·,?,?,10µM
COc1ccc(/C=C/c2nc(C#N)c(NCCc3ccc(OC)c(OC)c3)o2)cc1OC,·,·,?,?,–
Fc1ccc(-n2ncc3c(Nc4ccc5c(c4)OCCO5)ncnc32)cc1,·,·,11µM[quencher],?,–
Cc1ccc(C(=O)O)cc1-c1ccc(/C=C2\SC(=O)N(CC(=O)Nc3ccccc3)C2=O)o1,–,18µM,–,?,–
CON/C=N/C(=S)Nc1ncc(C(F)(F)F)cc1Cl,–,11.2µM,–,–,–
CCOC(=O)C1CCCN(C2=C(NS(=O)(=O)c3ccc(Br)cc3)C(=O)c3ccccc3C2=O)C1 (stereo not drawn),-38,?,·,·,·
O=C1C2Sc3[nH]c(=O)sc3C(c3ccccc3)C2C(=O)N1c1ccccc1 (stereo not drawn),·,79.4µM,?,?,?
SMILES,Coupling enz,Sfp inh,Tau fluor cs,Tau fibril ThT,Tau fibril FP
C=CCN1C=C2C(=O)C(C)(OC(=O)CCC(=O)OC)C(=O)C(Br)=C2C=C1c1ccc(OC)cc1 (stereo not drawn),-41!,–,–[11.6 µM],14µM!,?
N#CC1=C(N)SC(N)=C(C#N)C1c1c(Cl)cccc1Cl,-51,7.1µM,–,?,–
CN(CC(=O)NCc1ccccc1)S(=O)(=O)c1ccc2[nH]c3c(c2c1)CCCC3,·,·,?,–,?
CCOc1cc(/C=N/NC(=O)CNc2cccc(C)c2)ccc1OC(=O)c1ccccc1,–,–,14.1µM[quencher],?,–
Cc1csc(N)n1,–,?,–,–,–
COCCn1c(C)cc(O)c(C(c2ccccc2OC)N2CCN(c3ccccc3)CC2)c1=O (stereo not drawn),·,·,–,?,–
Cc1cccc(-c2nc(SCC(=O)NCc3ccco3)c3c(=O)n(C)c(=O)n(C)c3n2)c1,·,·,–,–,–
CSCC[C@H](NC(=O)[C@H](Cc1ccccc1)NC[C@@H](NC[C@@H](N)CS)C(C)C)C(=O)O,–,–,–,25µM,?
N[C@H](C(=O)O)c1cccc(O)c1,–,44.7µM!,–,?,?
O=c1cc(CSc2nnc(Nc3ccccc3)s2)nc2sccn12,–,–,–,–,–
N#CC1=C(N)NC(SCc2ccc(Br)cc2)=C(C#N)C12CCCCC2,–,–,10µM[quencher],–,–
CC(=O)C1=C(c2ccccc2)N(C(C)=O)n2c(nnc2C2CCCCC2)S1,·,·,–,?,–
CN1C(=O)C(=C2CCCCCC2)SC1=S,–,56µM,–,?,–
COc1ccc2nc(NC(=O)c3nc(S(=O)(=O)Cc4ccccc4F)ncc3Cl)sc2c1,·,·,?,7.1µM,–
COCCn1c(=O)c(C)nc2cnc(N3CCOCC3)nc21,–,–,·,·,·
Cc1cc2c(cc(C(=O)NCc3cccnc3)n2Cc2ccc(Cl)cc2)o1,–,44.7µM,–,?,–
O=C(/C=C/Nc1ccc(Oc2ccccc2)cc1)c1ccco1,–,50µM,?,?,–
CC(C)c1ccc(Nc2nc3c(S(=O)(=O)c4ccc(Br)cc4)nnn3c3ccsc23)cc1,·,·,?,–,?
CCC(C)(C)n1nnnc1C(c1cc2ccc(OC)cc2[nH]c1=O)N1CCc2ccccc21 (stereo not drawn),–,10µM,?,?,–
CCN(CC)C(=O)c1sc2[nH]c(=S)n(-c3ccccc3)c(=O)c2c1C,–,79.4µM,–,–,–
CCN(CC)S(=O)(=O)c1ccc2oc(C(=O)N(C)Cc3ccccc3)c(C)c2c1,·,·,–,–,–
CN1/C(=C\C(=O)c2ccco2)C(C)(C)c2ccccc21,–,?,–,?,–
COc1cc2c3cc1OCc1c(O)c(OC)cc4c1C(Cc1ccc(cc1)Oc1cc(ccc1O)CC3N(C)CC2)N(C)CC4 (stereo not drawn),–,–,·,·,·
c1ccc2c(c1)Cc1cc3cc4c(cc3nc1-2)OCO4,–,–,?,3.2µM,–
O=C(c1ccc2c(c1)N(Cc1ccccc1)C(=O)c1ccccc1S2(=O)=O)N1CCN(c2ccccc2)CC1,·,·,–,–,–
SMILES,Coupling enz,Sfp inh,Tau fluor cs,Tau fibril ThT,Tau fibril FP
CCCC(=O)N1CCN(c2ccc(NC(=O)c3sc4ccccc4c3Cl)cc2)CC1,–,?,–,2.24µM,?
O=[N+]([O-])c1ccc(Sc2ncccn2)c([N+](=O)[O-])c1,–,–,6.31µM[quencher],12.6µM,?
O=C(O)CC(Cn1[nH]nnc1=S)c1ccccc1 (stereo not drawn),–,40µM,–,–,–
Cc1c(C)n(CCc2ccccc2)c2ncnc(NN)c12,–,–,·,·,·
FC(F)(F)c1ccc(-c2nc(=S)[nH][nH]2)cc1,–,56.2µM,–,·,–
Cc1ccc(NC(=O)CN2C(=O)S/C(=C\c3cccn3C)C2=O)cc1,–,–,–,–,–
COc1ccc(S(=O)(=O)N2CCC(N3CCN(Cc4ccccc4)C(=O)C3=O)CC2)cc1,·,·,–,–,–
Cc1ccc(NC(=O)c2ccc(-c3nn(C)c(=O)c4ccccc34)cc2)cc1,–,79.4µM,–,–,–
COc1cccc(NC(=S)N(CCc2c(C)[nH]c3ccccc23)Cc2cccs2)c1,–,–,8.9µM[quencher],–,–
CCOc1ccc2nc(N3C(=O)/C(=C/c4ccc(Cl)cc4)NC3=S)sc2c1,–,–,?,4.5µM,–
